Records with an inconclusive call do not appear. The source made the active and inactive calls. Calls follow the shape of the dose curve; as a rule, active = well fitted activation curve with a large enough effect; inconclusive = small, poorly fitted or top-dose-only effect; inactive = no such curve, though single readings can be large or run the other way.
assay: qHTS assay for re-activators of p53 using a Luc reporter: Hit Validation with no p53 Expressed; conditions: p53-null cells, luciferase reporter counter-screen; series mostly up to 46.1 µM; activity change, positive = activation: at the top concentration; as to activity change, positive = activation: 0% is about no effect
How it was run: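 Counter-screen of primary hits in a cell line not transfected with p53, in Opti-MEM with 10% FBS; compounds at several concentrations (10 mM stock, 1:5; top 46.1 µM in well), 24 h at 37 deg C, 5% CO2. Luminescence read after 10 min with Amplite reagent.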
Potency is read from the fitted curve at half-maximal effect.

| Compound | activity change, positive = activation | Potency |
| --- | --- | --- |
| CC(Sc1nc(N)cc(=O)[nH]1)C(=O)NNC(=O)c1cccc(Cl)c1 (centres undefined) | -14.3% (inactive) |  |
| CCCCCCC1CC(/C(C)=N\NC(N)=O)OC1=O (centres undefined) | -7.06% (inactive) |  |
| Cc1ccc2nc(C(F)(F)F)c(C#N)c(N)c2c1 | -43.8% (inactive) |  |
| COc1ccc(N2CCN(C3CCCN(Cc4cccc(OC)c4)C3)CC2)cc1 (centres undefined) | 19.7% (inactive) |  |
| Cc1ccccc1S(=O)(=O)Nc1nc2ccccc2nc1N1CCc2ccccc2C1 | 50.8% (inactive) |  |
| COC(=O)CSc1nc2cc3c(cc2cc1C#N)OCO3 | -2.65% (inactive) |  |
| NNc1nc(NCc2ccccc2)nc(N2CCOCC2)n1 | 13.5% (inactive) |  |
| O=C(Nc1cccnc1)Nc1ccc(Br)cc1Cl | -23.6% (inactive) |  |
| O=c1oc2ccccc2nc1/C=C(O)/C=C/c1ccc(F)cc1 | 55.3% (inactive) |  |
| CCN(CC)CCN1C(=O)C(=O)/C(=C(/O)c2cnn(-c3ccccc3)c2C)C1c1ccc(C)o1 (centres undefined) | 24.6% (inactive) |  |
| Cc1cc(C)cc(NC(=O)CSc2nnc(-c3ccccc3C)o2)c1 | -19.1% (inactive) |  |
| O=C(NC1CC1)c1cccc(NC(=O)c2cn3ccccc3n2)c1 | -15.6% (inactive) |  |
| Cc1c(/C(O)=C2/C(=O)C(=O)N(CCN3CCOCC3)C2c2cccs2)cnn1-c1ccccc1 (centres undefined) | 16.8% (inactive) |  |
| O=C(/C=C/Nc1ccccc1F)c1cccs1 | 40.9% (inactive) |  |
| COc1ccc(-n2c(C)cc(C(=O)COc3ccc(C)nc3[N+](=O)[O-])c2C)cc1 | -28.6% (inactive) |  |
| CC(C)CCn1cnc2c(sc3nc4c(cc32)CSC(C)(C)C4)c1=O | 33% (inactive) |  |
| Cc1cc(C(=O)N2CCN(c3ccccc3Cl)CC2)c(C)o1 | 12.6% (inactive) |  |
| Cc1cccc(-n2c(C)cc(/C=N\NC(=O)c3cccs3)c2C)c1 | 32.6% (inactive) |  |
| NC(=NCc1ccccc1)c1cccc([N+](=O)[O-])c1 | -33.5% (inactive) |  |
| CCS(=O)(=O)NCCc1csc(-c2ccccc2)n1 | -21.3% (inactive) |  |

| Compound | activity change, positive = activation | Potency |
| --- | --- | --- |
| Cc1ccc(-c2nnc(N(C)C(=O)C3CCCO3)s2)cn1 (centres undefined) | 5.59% (inactive) |  |
| C/C(=N\NC(=S)NC1CCCCC1)c1ccccc1 | -26.8% (inactive) |  |
| c1ccc(COc2ccc(OCCOCCn3cncn3)cc2)cc1 |  | 1.3 µM (active) |
| C=CCOc1c(OC)cc(/C=N/Nc2cccc(C(=O)O)c2)c(Br)c1Br | 49.3% (inactive) |  |
| Cc1ccc(C(C)C)c(OCc2ccc(C(=O)N/N=C/c3ccc(O)cc3O)cc2)c1 | -41.7% (inactive) |  |
| Cc1ccnc(NC(=O)CCC2CCCCC2)c1 | 22.1% (inactive) |  |
| Cc1ccc2cc3c(N)c(C(=O)N4CCOCC4)sc3nc2c1 | 61.4% (inactive) |  |
| Clc1ccc(-c2nnc(SCc3ccon3)o2)c(Cl)c1 |  | 1.84 µM (active) |
| C=CCn1c(P(C)(=O)O)nc2ccccc21 | 36% (inactive) |  |
| COc1ccccc1Oc1c(C)oc2c(CN(C)C)c(O)ccc2c1=O | -5.95% (inactive) |  |
| Cc1ccccc1OCC(=O)Nc1cccc2nsnc12 | 37.9% (inactive) |  |
| O=C(/C(=N/N=C/c1ccc(O)c(O)c1)c1ccccc1)c1ccccc1 | -13.4% (inactive) |  |
| COc1ccc(N2C(=O)CC(Cc3ccc(Br)cc3)C2=O)cc1 (centres undefined) | -57.2% (inactive) |  |
| c1ccc2nc(-c3ccc(N4CCOCC4)cc3)ccc2c1 | -36.1% (inactive) |  |
| CN1CCN(c2ncnc3c2cnn3-c2ccc(Cl)cc2)CC1 | -9.81% (inactive) |  |
| C#CCOc1ccc(/C=C2\SC(=S)N(Cc3cccnc3)C2=O)cc1 | 23.1% (inactive) |  |
| CCOC(=O)c1[nH]c(C)c(C(=O)NCCC2=CCCCC2)c1C | -12% (inactive) |  |
| COCCCNC(=O)Nc1ccc(Br)cc1Cl | -16.6% (inactive) |  |
| Cc1cc(C(=O)NC2CCCCC2)c(C)n1-c1ccc(F)cc1 | 27.4% (inactive) |  |
